# Reference: PubChem BioAssay AID1159580 (chemical genetic matrix, 2015)
# “And” between values parts separate entries of the source, which are not always exact repeats. Equal values may be shown once. Among all 5,500 compounds or so, about 2,000 (36%) were called active. Roughly 18% stayed inconclusive and do not appear here. Some of the results follow. Values without a mark were called inactive. Rule as the data show it: active = normalized growth mostly below about 0.91 (no sharp cut-off); inconclusive = no clear call, values can overlap the other calls; inactive = mostly above about 0.92.
# Assay: chemical genetic growth profiling, strain panel (AID 1159580);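 also: tested at 20 µM; growth read once vehicle control cultures reached saturation at 30 °C; 1 = growth at the plate median or of vehicle wells; lower values mean less growth of the strain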
# Conditions: S. cerevisiae deletion strains, growth OD
smiles,measurement,setting,value
CO[C@@]12[C@@H]3NC3CN1C1=C(C(=O)C(N)=C(C)C1=O)[C@@H]2COC(N)=O (some centres not stated),normalized growth,"locus YAL013W, strain DEP1, hits give low values",0.997
same,normalized growth,"locus YAL021C, strain ccr4, hits give low values",0.98
same,normalized growth,"locus YAL026C, strain drs2, hits give low values",0.969
same,normalized growth,"locus YAL030W, strain snc1, hits give low values",0.989
same,normalized growth,"locus YBL061C, strain skt5, hits give low values",0.964
same,normalized growth,"locus YBR009C, strain hhf1, hits give low values",1
same,normalized growth,"locus YBR021W, strain FUR4, hits give low values",0.995
same,normalized growth,"locus YBR023C, strain chs3, hits give low values",0.962
same,normalized growth,"locus YBR171W, strain sec66, hits give low values",0.958
same,normalized growth,"locus YBR229C, strain ROT2, hits give low values",1
same,normalized growth,"locus YBR231C, strain swc5, hits give low values",0.954
same,normalized growth,"locus YBR279W, strain paf1, hits give low values",0.978
same,normalized growth,"locus YCL011C, strain gbp2, hits give low values",0.95
same,normalized growth,"locus YCL016C, strain dcc1, hits give low values",1.01
same,normalized growth,"locus YCL029C, strain bik1, hits give low values",0.971
same,normalized growth,"locus YCL061C, strain MRC1, hits give low values",0.919 (active)
same,normalized growth,"locus YCL069W, strain vba3, hits give low values",0.984
same,normalized growth,"locus YCR088W, strain abp1, hits give low values",0.971
same,normalized growth,"locus YDL005C, strain med2, hits give low values",0.972
same,normalized growth,"locus YDL035C, strain GPR1, hits give low values",1
same,normalized growth,"locus YDL040C, strain nat1, hits give low values",0.973
same,normalized growth,"locus YDL074C, strain BRE1, hits give low values",1.04
same,normalized growth,"locus YDL101C, strain DUN1, hits give low values",1.01
same,normalized growth,"locus YDL134C, strain PPH21, hits give low values",1.01
same,normalized growth,"locus YDL185W, strain tfp1, hits give low values",0.972
same,normalized growth,"locus YDL192W, strain arf1, hits give low values",0.974
same,normalized growth,"locus YDR001C, strain nth1, hits give low values",0.954
same,normalized growth,"locus YDR069C, strain doa4, hits give low values",0.926
same,normalized growth,"locus YDR101C, strain arx1, hits give low values",1
same,normalized growth,"locus YDR137W, strain rgp1, hits give low values",0.955
same,normalized growth,"locus YDR150W, strain NUM1, hits give low values",0.987
same,normalized growth,"locus YDR159W, strain sac3, hits give low values",0.998
same,normalized growth,"locus YDR162C, strain NBP2, hits give low values",1.05
same,normalized growth,"locus YDR195W, strain ref2",0.879
same,normalized growth,"locus YDR297W, strain sur2, hits give low values",0.966
same,normalized growth,"locus YDR318W, strain mcm21, hits give low values",0.977
same,normalized growth,"locus YDR334W, strain swr1, hits give low values",0.934
same,normalized growth,"locus YDR335W, strain msn5, hits give low values",0.963
same,normalized growth,"locus YDR388W, hits give low values",0.982
same,normalized growth,"locus YDR392W, strain spt3, hits give low values",1.06
same,normalized growth,"locus YDR502C, strain sam2, hits give low values",1.01
same,normalized growth,"locus YEL003W, strain gim4, hits give low values",0.973
same,normalized growth,"locus YEL037C, strain rad23, hits give low values",0.975
same,normalized growth,"locus YEL061C, strain CIN8 (second series), hits give low values",0.95
same,normalized growth,"locus YEL061C, strain CIN8, hits give low values",0.998
same,normalized growth,"locus YER015W, strain faa2, hits give low values",1
same,normalized growth,"locus YER016W, strain bim1, hits give low values",1.01
same,normalized growth,"locus YER110C, hits give low values",0.968
same,normalized growth,"locus YER111C, strain swi4, hits give low values",0.981
same,normalized growth,"locus YER155C, strain BEM2 (second series), hits give low values",0.962
same,normalized growth,"locus YER155C, strain BEM2, hits give low values",0.993
same,normalized growth,"locus YER167W, strain BCK2, hits give low values",0.994
same,normalized growth,"locus YFR010W, strain ubp6, hits give low values",0.927
same,normalized growth,"locus YGL078C, strain dbp3, hits give low values",0.996
same,normalized growth,"locus YGL086W, strain mad1, hits give low values",0.963
same,normalized growth,"locus YGL167C, strain pmr1, hits give low values",0.94
same,normalized growth,"locus YGL173C, strain kem1, hits give low values",0.981
same,normalized growth,"locus YGL227W, strain vid30, hits give low values",0.974
same,normalized growth,"locus YGL240W, strain doc1, hits give low values",0.966
same,normalized growth,"locus YGL248W, strain PDE1, hits give low values",1
same,normalized growth,"locus YGL253W, strain hxk2, hits give low values",0.988
same,normalized growth,"locus YGR078C, strain PAC10, hits give low values",1.04
same,normalized growth,"locus YGR135W, strain pre9, hits give low values",1.02
same,normalized growth,"locus YGR229C, strain SMI1, hits give low values",1.02
same,normalized growth,"locus YGR252W, strain gcn5, hits give low values",0.943
same,normalized growth,"locus YHR013C, strain ard1, hits give low values",0.985
same,normalized growth,"locus YHR027C, strain rpn1, hits give low values",0.978
same,normalized growth,"locus YHR030C, strain SLT2, hits give low values",0.993 and 0.988
same,normalized growth,"locus YHR079C, strain IRE1 (second series), hits give low values",0.994
same,normalized growth,"locus YHR079C, strain IRE1, hits give low values",0.957
same,normalized growth,"locus YHR094C, strain hxt1, hits give low values",0.975
same,normalized growth,"locus YHR129C, strain ARP1, hits give low values",1
same,normalized growth,"locus YHR142W, strain chs7, hits give low values",0.987
same,normalized growth,"locus YHR200W, strain rpn10, hits give low values",0.971
same,normalized growth,"locus YIL066C, strain RNR3, hits give low values",0.998
same,normalized growth,"locus YIL073C, strain SPO22, hits give low values",0.914
same,normalized growth,"locus YIL125W, strain kgd1, hits give low values",0.996
same,normalized growth,"locus YIR030C, strain dcg1, hits give low values",0.991
same,normalized growth,"locus YJL092W, strain hpr5, hits give low values",0.936
same,normalized growth,"locus YJL095W, strain BCK1 (second series), hits give low values",0.967
same,normalized growth,"locus YJL095W, strain BCK1, hits give low values",1.04 and 0.999
same,normalized growth,"locus YJL115W, strain asf1, hits give low values",0.968
same,normalized growth,"locus YJL129C, strain trk1, hits give low values",0.96
same,normalized growth,"locus YJL134W, strain LCB3, hits give low values",1
same,normalized growth,"locus YJL154C, strain vps35, hits give low values",0.958
same,normalized growth,"locus YJL164C, strain tpk1, hits give low values",1.01
same,normalized growth,"locus YJL166W, strain qcr8, hits give low values",0.932
same,normalized growth,"locus YJL168C, strain set2, hits give low values",0.983
same,normalized growth,"locus YJL187C, strain SWE1 (second series), hits give low values",1.01
same,normalized growth,"locus YJL187C, strain SWE1, hits give low values",0.98
same,normalized growth,"locus YJR043C, strain POL32, hits give low values",0.98
same,normalized growth,"locus YJR066W, strain TOR1, hits give low values",0.941
